This passage reports growth inhibition results from PubChem BioAssay AID1259309 (ICCB-Longwood Screening Facility, Harvard Medical School, 2017).

Each structure is given as a SMILES string. Values joined by “and” are separate entries in the source; they are usually repeats but may differ in a detail not shown here. Equal entries are not always repeated. The campaign covered roughly 330,000 compounds. About 1,800 (0.55%) were called active. Shown is part of a subset that was picked to be rich in actives. A number with no mark means an inactive call. No stated cut-off is given here; in the data, active means growth inhibition above about 68%; inactive means the rest.

The nature of this assay: growth inhibition of ugtP-null S. aureus, primary screen, RN4220 ugtP deletion, OD600 (AID 1259309).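 Further: plate controls were untreated wells for no effect and antibiotic for full effect.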 To be noted: 16 h, hits give high values.
As to `COc1cccc(C=NNc2ncnc(N)c2[N+](=O)[O-])c1OC`, the growth inhibition was -0.174%.
For the compound `O=C1C(=O)N(CC2COc3ccccc3O2)c2ccccc21` (stereo unspecified), the growth inhibition was -2.06%.
On to `Cc1[nH]n(-c2cccc(Cl)c2)c(=O)c1-c1ccc(Cl)cc1`, for which the growth inhibition is 87.7% (active).
On to `Cc1ccccc1NC(=S)NC(=O)Cc1ccc(Cl)cc1`, for which the growth inhibition is 67%.
For the compound `O=C1C=C(c2cccc(CO)c2)CC(c2ccc(Cl)cc2)C1` (stereo unspecified), the growth inhibition is 7.76%.
In the case of `CCC(C)(C)c1ccc(OCC(=O)N(C)C)c(C(C)(C)CC)c1`, the growth inhibition was 93.1% (active).
In the case of `COc1ccc(C(=O)Nc2ccccc2C(=O)NN=Cc2ccccc2OC)cc1`, the growth inhibition was 10.4%.
For `COc1ccc(/C=C/C(=O)c2cc(Br)ccc(=O)c2O)cc1`, the growth inhibition is 95.4% (active).
As for `Cc1nc2c(-c3ccccc3)c(C)[nH]n2c(=O)c1Cl`, the figure is 3.35%; as for `O=[N+]([O-])c1cc(C=NNC(=Nc2ccccn2)c2ccccn2)ccc1O`, 66.8%.
Take `Cc1c(O)ccc(C(Cc2ccc3ccccc3n2)=NN)c1O`: the growth inhibition is 7.02%.
As for `Cc1nc2c(cnn2-c2ccccc2)c(=O)n1N=Cc1ccccc1`, the growth inhibition was 6.82%.
The value for `CC(=NNC(=O)c1ccco1)c1ccc(NC(=O)C(F)(F)F)cc1` was 0.661%; that for `Cc1ccc(CON=CCc2snc(Sc3ncc(C(F)(F)F)cc3Cl)c2C#N)cc1` was 28%; that for `Oc1ccccc1C1=NN(c2ccccc2)C(c2ccccc2)C1` (stereo unspecified) was 99.6% (active).
Regarding `O=c1[nH]ncc(NN=Cc2cccnc2)c1Cl`, the growth inhibition is 8.44%.
With `CC1CN(C(C)CO)C(=O)Cc2cc(NC(=O)CCC(F)(F)F)ccc2OC1CN(C)S(=O)(=O)c1ccc(Cl)cc1` (stereo unspecified), the growth inhibition is 4.94%.
With `COc1ccc(-c2nc(N)ncc2-c2ccc(Cl)cc2)c(O)c1`, the growth inhibition was -8.46%.
As for `CC(=O)NC(Cc1ccccc1)C(=O)NC1CCN(c2ncccc2[N+](=O)[O-])CC1` (stereo unspecified), the growth inhibition was 7.02%.
The value for `N#C/C(=C/c1ccc(Cl)cc1)NC(=O)c1ccccc1` was -7.93%; that for `Cc1ccc(C=NNC(=O)c2ccc(C(=O)NN=Cc3ccc(C)s3)o2)s1` was -0.554%; that for `COc1ccc(Cl)cc1NC(=O)CN(C)C(=O)CCCc1c[nH]c2ccccc12` was 98.4% (active).
On to `COc1cc(C=Nn2c(C)nc3ccccc3c2=O)ccc1O`, for which the growth inhibition is 2.48%.
As for `C#CCNC(=O)C1=CC(c2csc3ccccc23)CC(OCCCCO)O1` (stereo unspecified), the figure is -11.2%.
As for `CC(=O)c1cccc(NC(=O)C2COc3ccccc3O2)c1` (stereo unspecified), the growth inhibition was 8.46%.
As for `CC(=NNC(=O)c1nnn(-c2nonc2N)c1-c1cccs1)c1ccc(O)cc1`, the growth inhibition was -2.71%.
Consider `CC1CN(C(C)CO)C(=O)Cc2cc(NC(=O)C3CC3)ccc2OC1CN(C)Cc1ccc(Oc2ccccc2)cc1` (stereo unspecified), for which the growth inhibition is 9.46%.
Regarding `NC1=NCC(Cc2ccc(O)cc2)N1CCc1cccc(F)c1` (stereo unspecified), the growth inhibition was 4.31% and -0.973%.
Take `Cc1ccc(C=NNC(=O)CSc2nc3ccccc3n2C)s1`: the growth inhibition is 0.402%.
Regarding `COc1ccc(C(C)=NNC(=O)c2cccc(S(=O)(=O)N3CCCC3)c2)c(O)c1`, the growth inhibition was 4.49%.
Take `Oc1ccc(C=NNc2cccc3cccnc23)c(O)c1`: the growth inhibition was 3.39%.
The value for `CC(=NN=C1SC(CC(=O)O)C(=O)N1c1ccccc1)c1ccc(C)cc1` (stereo unspecified) was 7.85%; that for `CCOC(=O)c1c(NC(=O)Cn2nc(C(F)(F)F)cc2C)sc2c1CCC2` was 2.33%.
For the compound `Cc1cc(C(=O)NNC(=S)Nc2ccccc2C)cs1`, the growth inhibition is -0.4%.
As for `CCOc1cc(C=NNC(=O)c2cccc(S(=O)(=O)N3CCOCC3)c2)ccc1OCC(=O)N(C)C`, the figure is 7.71%; as for `Cc1cc(C)n(C(=O)CCNC(=O)c2ccccc2Cl)n1`, -2.2%.
Regarding `C=C[C@]1(C)CC(OC(=O)CSCCN(CC)CC)[C@]2(C)C(C)CC[C@]3(CCC(=O)C32)C(C)C1O` (stereo partly specified), the growth inhibition is 99.9% (active) and 100% (active).
Regarding `Cc1c(N2C(=O)CSC2=NN=Cc2ccccc2O)c(=O)n(-c2ccccc2)n1C`, the growth inhibition is 7.58%.
For `O=C(CNC(=O)c1ccc(-c2ccccc2)cc1)OCc1ccc(Cl)cc1`, the growth inhibition was 19.4%.
As for `CCC(=O)N(C)CCc1cc2c(c(OC)c1C=NNC(=O)c1ccccc1O)OCO2`, the growth inhibition is 9.87%.
The value for `CC=C(C)C(=O)Nc1cccc(C2=NOC3(C2)CC(C(N)=O)N(C(=O)c2ccc(OC)cc2)C3)c1` (stereo unspecified) was 0.227%.
Turning to `O=C(CN1CCCCCC1)Nc1ccc(Br)cc1[N+](=O)[O-]`, the growth inhibition was 5.98%.
For `Cc1ccc(C(=O)NCC(=O)NN=Cc2cccs2)cc1[N+](=O)[O-]`, the growth inhibition is 4.96%.
Consider `Cc1c(CCO)sc[n+]1CC(=O)OC12CC3CC(CC(C3)C1)C2`, for which the growth inhibition is 7.76%.
As for `CCOc1ccc2c(c1)C(c1ccc(C)cc1)=NNC(c1ccc(C)cc1)=N2`, the figure is 10.8%; as for `CC(=NNc1ccc(S(=O)(=O)N2CCCCC2)cn1)c1ccc(O)cc1`, -0.0996%.
With `CN1CCN(N=Cc2ccc(-c3ccc([N+](=O)[O-])cc3Cl)o2)CC1`, the growth inhibition was 3.66%.
`N#C/C(=C(/O)Cc1cccc2ccccc12)c1nc2ccccc2s1`: the growth inhibition is 88% (active).
Regarding `OCCNc1nc(Nc2ccc(Cl)c(Cl)c2)nc2ccccc12`, the growth inhibition was -40.3%.
For `C/C(C=NNc1nc(C)cc(=O)[nH]1)=C\c1ccccc1`, the growth inhibition was -4.37%.
Regarding `COc1ccc(NC(=O)/C(Cl)=C(/Cl)S(=O)Cc2ccc(C)cc2)cn1` (stereo unspecified), the growth inhibition is 99.4% (active).
As to `O=C(CON=Cc1c(Cl)cccc1Cl)NNC(=O)c1cccc(Cl)c1`, the growth inhibition is 2.89%.
`Oc1ccccc1C=NNc1nccnc1Cl`: the growth inhibition is 0.00308%.
Regarding `CC(C)c1ccc2c(c1)c(SC(C)(C)C)c(CC(C)(C)C(=O)O)n2Cc1ccc(Cl)cc1`, the growth inhibition was 101% (active).
As to `Cc1ccc(-c2nc(C#N)c(NCCCn3ccnc3)o2)cc1`, the growth inhibition was -7.44%.
On to `COc1cc(OC)c(S(=O)(=O)Nc2ccccc2C(=O)O)cc1S(=O)(=O)Nc1ccccc1C(=O)O`, for which the growth inhibition is 7.58%.
The value for `CC(C)(C)OC(=O)C1=C(CO)CS[C@@H]2[C@H](NC(=O)Cc3ccccc3)C(=O)N12` was 101% (active); that for `CC(=O)CC1c2cc(C(F)(F)F)ccc2S(=O)(=O)N1C1CCCC1` (stereo unspecified) was -1.55%; that for `O=C1/C(=C/c2cccs2)CCc2ccccc21` was 18.9%.
For the compound `Cc1ccc(C)c(NC(=O)c2cc(-c3cc(C)cc(C)c3O)n[nH]2)c1`, the growth inhibition is 99.5% (active).
The value for `Fc1cccc(C=NN=Cc2cccc(F)c2)c1` was 2.16%.
`O=C(CC1CC=CCC(Cc2ccc(F)cc2)C(=O)OCC(Cc2ccccc2)NC1=O)NC(CO)Cc1ccccc1` (stereo unspecified): the growth inhibition is 5.86%.
For `CCOc1ccc(-c2nnc3ccc(SC)nn23)cc1`, the growth inhibition was 0.868%.
Regarding `COc1cccc(C=NNc2cc(-n3nc(C)cc3-c3ccccc3)ncn2)c1O`, the growth inhibition is 101% (active).
For `COc1ccc(NS(=O)(=O)c2ccc(NC(=S)NC(=O)CC(C)C)cc2)cc1`, the growth inhibition is 88% (active).
`Cc1c(CN2CCC(CO)(CCOc3ccccc3)CC2)[nH]c2ccc(Cl)cc12`: the growth inhibition is 95.4% (active).
With `O=C(COC(=O)c1ccc([N+](=O)[O-])cc1Cl)NC(=O)c1ccccc1`, the growth inhibition is -1.26%.
Turning to `O=C(NC(Nc1nc2ccc([N+](=O)[O-])cc2s1)(C(F)(F)F)C(F)(F)F)c1ccccc1`, the growth inhibition was 100% (active).
As for `Cc1ccc(N2C(=O)C3N=NN(CC(=O)N4N=C(c5cccc6ccccc56)CC4c4ccccc4)C3C2=O)cc1` (stereo unspecified), the figure is -14.5%; as for `CCOC(=O)COc1c(C=NO)cc(Cl)cc1OC`, 1.74%; as for `CCOC(=O)c1c(NC(=O)C(C)Sc2c[nH]c3ccccc23)sc2c1CCC2` (stereo unspecified), 25.3%.
Regarding `CCCC1CCCCC=CCCCC(=O)OCCN1C(=O)OC(C)(C)C` (stereo unspecified), the growth inhibition is -29.8% and -2.83%.
Turning to `C=C(C)C(=O)Nc1cccc(C2=NOC3(C2)CC(C(N)=O)N(C(=O)c2ccccc2)C3)c1` (stereo unspecified), the growth inhibition is 0.731%.
Regarding `Cc1cc(C=NNC(=O)c2ccccn2)c(C)n1-c1cccc([N+](=O)[O-])c1`, the growth inhibition was 6.51%.
For `CSCc1cc(N(C)C)nc(SCc2ccc(Cl)cc2Cl)n1`, the growth inhibition was 63.4%.
As for `CCc1ccc(NC(=O)c2ccc(Cn3cc([N+](=O)[O-])cn3)cc2)cc1`, the figure is 5.62%.
As for `CCN(CC)Cc1c(C(=O)NN=Cc2ccncc2)nnn1-c1nonc1N`, the figure is 4.89%; as for `O=C(CN1CCCCC1)Nc1ccc(Br)cc1C(=O)c1ccccc1Cl`, 88.6% (active).
The value for `Cc1nc2cc(NC(=O)Nc3cccc(F)c3)ccc2n1C` was -1.04%.
`c1ccc(C2C3CN(Cc4cccnc4)C(c4ccccc4)C34CC2(c2ccccc2)C4)cc1` (stereo unspecified): the growth inhibition was 0.638%.
Consider `CC(C)C(NC(=O)c1ccc(Cl)cc1)C(=O)O` (stereo unspecified), for which the growth inhibition is 0.934%.
Consider `N#CC(=NNc1cc(Cl)cc(Cl)c1)c1nnc2n1CCCCC2`, for which the growth inhibition was -12%.
`CC(=NOC(=O)c1ccc(C)cc1)C(=O)c1ccc(Br)cc1`: the growth inhibition is 0.731%.
For the compound `O=[N+]([O-])c1cccc(C=NNc2nc(NCc3ccccc3)nc(N3CCOCC3)n2)c1O`, the growth inhibition is 1.29%.
With `CC(=NNc1ccc(C(F)(F)F)cn1)c1ccncc1`, the growth inhibition was 1.19%.
For the compound `COc1cc(NC=C2CC(=O)NC(C)=C2C#N)cc(OC)c1OC`, the growth inhibition was -2.01%.
For the compound `COc1ccc(C(CCN(Cc2ccc(OC)c(OC)c2)C(=O)CCl)c2ccccc2)cc1` (stereo unspecified), the growth inhibition was 98% (active).
As for `CN(Cc1c(C(=O)NN=Cc2cccc(F)c2)nnn1-c1nonc1N)c1ccccc1`, the growth inhibition is 0.685%.
Regarding `Cc1ccc(C=NNC(=O)CSc2nc3ccccc3c(=O)n2-c2ccccc2)s1`, the growth inhibition was -33.9%.
Turning to `CC(C)=CCc1c(O)c(CC=C(C)C)c2occ(-c3ccc(O)cc3)c(=O)c2c1O`, the growth inhibition was 98.5% (active).
For `CCOc1cc(C=NNC(=O)C(O)(c2ccccc2)c2ccccc2)ccc1OC(=O)c1ccco1`, the growth inhibition is 0.814%.
